Here are results for 90 compounds from PubChem BioAssay AID1861 (The Scripps Research Institute Molecular Screening Center, 2009).

Molecules are shown by their SMILES. Several values for one entry are separate records, joined by “and”; a condition that tells them apart may be missing. Identical values can stand only once. Hit rate of the full screen: of about 290,000 compounds, about 3,100 (1.1%) were called active. Rule as the data show it: active = inhibition above about 16% (passing the limit was not always enough); inactive = the rest. The list comes from a sample in which actives are over-represented; it also holds similar structures and randomly drawn compounds. Some compounds were tested as several samples or in several runs, with calls that do not always agree. Where a SMILES comes first, the peptide text is derived from it. [ ]: non-standard residue; d: D form. The star is where a group is joined. ξ: configuration not given here. Cbz = O=C(OCc1ccccc1)*; ξL = CC(C)CC(N)C(=O)O; ξP = O=C(O)C1CCCN1

Sequence of Neuropeptides B/W receptor type 1 (Homo sapiens) (P48145 whole entry, looked up): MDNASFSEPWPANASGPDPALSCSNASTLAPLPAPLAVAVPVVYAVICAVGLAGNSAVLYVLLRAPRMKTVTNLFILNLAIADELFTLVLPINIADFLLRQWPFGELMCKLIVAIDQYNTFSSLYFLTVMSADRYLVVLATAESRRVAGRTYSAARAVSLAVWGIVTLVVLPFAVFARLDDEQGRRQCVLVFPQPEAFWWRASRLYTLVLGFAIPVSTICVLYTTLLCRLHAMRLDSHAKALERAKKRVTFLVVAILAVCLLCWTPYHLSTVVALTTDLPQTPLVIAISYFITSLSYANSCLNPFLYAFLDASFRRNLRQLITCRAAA

This experiment concerns the target Neuropeptides B/W receptor type 1 (Homo sapiens) (UniProt P48145). Briefly: blockers of human neuropeptide B/W receptor 1 – cell-based, fluorescence, single concentration, primary screen (AID 1861).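 Also: cells stimulated with the agonist NPW; 0% = agonist with vehicle and 100% = vehicle without agonist.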 Conditions: GPR7-expressing cells, fluorescence antagonist assay; at 4.4 µM; stronger effect = higher value.
By inhibition is commonly meant the relative decrease from the control value, in per cent. As to `COc1ccc(S(=O)(=O)Nc2cccnc2)c(Cl)c1Cl`, the inhibition was 4.69% (inactive). Consider `COc1cc(OC)c(-n2c(C)cc(C=O)c2C)cc1Cl`, for which the inhibition is -3.29% (inactive). With `COc1ccc(C)cc1NC(=O)Nc1ccccc1SC` the figure was -7.07% (inactive). With `O=C(Nc1cccc(Cl)c1N1CCOCC1)c1cccnc1` the figure was -1.34% (inactive); with `CCCOc1ccccc1C1CC(=O)Nc2cc3c(cc21)OCO3` (stereo not given), 23.7% (active); with `Cc1cc(C)cc(N(CC(=O)NCCSCc2ccco2)S(C)(=O)=O)c1`, -3.97% (inactive). With `Cc1ccccc1CN1C(=O)c2ccccc2Sc2ccc(C(=O)NCCCN3CCOCC3)cc21` the figure was 24.2% (active); with `Cc1cccc(NS(=O)(=O)c2ccc([N+](=O)[O-])cc2)n1`, 17.4% (inactive).

Consider `CS(=O)(=O)c1ccc(-c2nnn(CC(=O)Nc3ccc4c(c3)OCCO4)n2)cc1`, for which the inhibition was 11.6% (inactive). As for `COc1cc(OC)cc(C(=O)N[C@H](C(=O)OCC(=O)NC(C)c2ccccc2)C(C)C)c1` (stereo not given in full), the inhibition is 34.5% (active). On to `O=c1cc(CSc2ccccn2)nc(N2CCN(c3ccccc3)CC2)[nH]1`, for which the inhibition is -6.4% (inactive).

`CC1CN(C(=O)c2cc(COc3c(F)cccc3F)on2)CCN1C` (stereo not given): the inhibition was 5.39% (inactive).

For the compound `CC(=O)N1CCN(c2ccccc2NC(=S)NC(=O)c2cc3ccccc3o2)CC1`, the inhibition was -12.1% (inactive). With `Cc1ccc(C)c(S(=O)(=O)n2cnc3ccccc32)c1` the figure was 8% (inactive). With `C=CCNC(=O)COC(=O)c1ccccc1C(=O)N(C)C1CCCCC1` the figure was 23.4% (active).

For the compound `CC(C(=O)N1CCN(c2ccccc2F)CC1)c1ccc([N+](=O)[O-])cc1` (stereo not given), the inhibition was 35.6% (active). With `Cc1ccccc1N1CC(C(=O)Nc2ccc3c(c2)OCO3)CC1=O` (stereo not given) the figure was -9.07% (inactive); with `COc1ccc(-c2cn(-c3ccc(OC)cc3)c(=S)[nH]2)cc1`, 10.2% (inactive); with `CC(C)CC(NC(=O)C1CCCN1C(=O)[C@@H](C)NC(=O)OCc1ccccc1)C(=O)NCC(N)=O` (stereo not given in full) (Cbz-[dA][ξP][ξL]G-NH2), 2.31% (inactive). Take `Cc1ccc(NC(=S)N(CCN2CCCCC2)Cc2ccco2)cc1C`: the inhibition was 0.11% (inactive). Regarding `Cn1cc([N+](=O)[O-])c(C(=O)Nc2cnn(Cc3ccc(F)cc3)c2)n1`, the inhibition is -7.64% (inactive). On to `COc1ccc(C2CC(c3ccccc3)Nc3ncnn32)cc1` (stereo not given), for which the inhibition is 12.2% (inactive). As to `COc1ccc(S(=O)(=O)Nc2ccc(S(=O)(=O)N3CCCCC3)cc2)cc1OC`, the inhibition is -7.42% (inactive).

On to `CCC(C)c1ccccc1NC(=O)CN(C)CC(=O)Nc1ccccc1SC` (stereo not given), for which the inhibition is 31.4% (active). For the compound `CN(Cc1c(F)cccc1Cl)S(=O)(=O)c1cccs1`, the inhibition is -1.36% (inactive). Turning to `NNC(=O)CSc1nnc(-c2ccccc2)n1-c1ccccc1`, the inhibition is 25.5% (inactive). With `COC(=O)CN1C(=O)C(C)(C)Oc2ccc(C(=O)Nc3cccc(OC)c3)cc21` the figure was -8.64% (inactive); with `COc1ccccc1C(c1nnnn1C(C)(C)C)N1CCN(Cc2ccccc2)CC1` (stereo not given), 10.7% (inactive); with `CCC(=O)Nc1ccc(S(=O)(=O)Nc2c(NC)c3ccccc3oc2=O)cc1`, -6.83% (inactive). With `Cc1ccc(CNCc2ccc3c(c2)OCO3)c(C)c1` the figure was -3.64% (inactive); with `Cn1c(=O)c([N+](=O)[O-])c(Oc2ccccc2)c2ccccc21`, 101% (active). Turning to `COC(=O)CCC(=O)N1CCCC(CO)(Cc2ccccc2)C1` (stereo not given), the inhibition is -0.55% (inactive). With `Cc1cccc(-c2nc3ccc(C(=O)NCCN4CCN(C)CC4)cc3nc2-c2cccc(C)c2)c1` the figure was 31.6% (active); with `Cc1ccc(NC(=O)NC(=O)c2ccccc2)cc1F`, -0.7% (inactive). With `O=C(Cn1nc(CNc2ccc(Cl)cc2)[n+]2c1CCCCC2)c1ccc(Cl)cc1` the figure was -3.46% (inactive). `COc1ccc(C)cc1NC(=O)NCCCCc1ccccc1`: the inhibition is 28.4% (active). With `CCOc1ccc(C(=O)NC(=S)Nc2ccc(NC(=O)C(C)C)cc2)cc1[N+](=O)[O-]` the figure was -1.37% (inactive); with `Nc1nnc(SCC(=O)Nc2ccc3nc(SCC(=O)Nc4ccccc4)sc3c2)s1`, 30.6% (active); with `O=C(NCCS(=O)(=O)c1ccc(Br)cc1)c1ccccc1Cl`, 1.64% (inactive). With `O/N=C(\C[n+]1ccccc1)c1ccc(Br)cc1`, the inhibition is 5.69% (inactive). On to `COc1ccccc1N1CC(C(=O)Nc2nnc(SCC(=O)NC(C)C)s2)CC1=O` (stereo not given), for which the inhibition is -8.06% (inactive). With `Nc1ccn(C2CC(O)C(CO)O2)c(=O)n1` (stereo not given) the figure was -7.05% (inactive); with `COc1cc(CNC2CCCCC2)c(Br)cc1OC1CCCC1`, -7.35% (inactive); with `Cc1cc(-n2nc(C)cc2C)n2nc(C)c(-c3ccccc3)c2n1`, -6.35% (inactive). With `CN(C)c1nc(=Nc2cccc(Cl)c2)ss1` the figure was -8.61% (inactive). With `Cc1ccc(C(=O)C[n+]2cc(-c3ccccc3)n3c2CCCCC3)cc1` the figure was 16.2% (inactive) and 28.1% (active); with `CN(C)c1ccc(Nc2c3c4c(cccc4n(C)c2=O)C(=O)c2ccccc2-3)cc1`, -1.09% (inactive); with `CCOC(=O)Cn1c(CN(Cc2ccccc2)Cc2ccccc2)nc2c1c(=O)[nH]c(=O)n2C`, -9.45% (inactive).

For `COc1cccc(CNC(=O)C2CCCN(c3ncnc4c3nc3n4CCCCC3)C2)c1` (stereo not given), the inhibition was 6.2% (inactive). With `Cc1ccc(C)c(C(=O)N2CCC(n3nccc3NC(=O)C3CC3)CC2)c1` the figure was -10.3% (inactive). With `O=C(c1ccc(Cl)cc1)c1cnc(Nc2ccccc2)s1` the figure was 7.11% (inactive); with `CCOCC(=O)Nc1ncc(S(=O)(=O)c2ccc([N+](=O)[O-])cc2)s1`, 19.5% (active). Turning to `Cc1ccc(CN2CCNC(=O)C2CC(=O)NCc2csc(C(C)C)n2)cc1` (stereo not given), the inhibition is 7.42% (inactive).

Turning to `COc1cccc(CNc2nc(C(F)(F)F)nc3ccccc23)c1`, the inhibition was -8.14% (inactive). With `COc1ccc(N=C2SC(C(=O)Nc3ccc(F)cc3)CC(=O)N2C)cc1` (stereo not given) the figure was 26.4% (active); with `C=C(C)C(=O)Nc1cccc(C(C)=O)c1`, -8.07% (inactive).

Turning to `CCCCCCCCn1c2c(c(=N)c3c1CCC3)CCCC2`, the inhibition is 57.5% (active).

Turning to `CCOc1ccc2nc(N(CCCN(C)C)C(=O)c3ccc(C(=O)c4ccccc4)cc3)sc2c1`, the inhibition was 6.16% (inactive). As to `Clc1cccc(Cl)c1OCCOCCNCc1ccccc1`, the inhibition is -2.47% (inactive).

`O=C(COc1ccccc1)NCc1ccc2c(c1)OCO2`: the inhibition is 26% (active). With `CC(NC(=O)c1cc(=O)[nH]c2ccccc12)c1ccc(F)cc1F` (stereo not given) the figure was 0.31% (inactive); with `O=C(NCCc1ccccc1)C1CC1`, -22.6% (inactive). With `CCOc1ccc(Cn2nnc(C(=O)NCc3ccccc3)c2N)cc1` the figure was 35.9% (active). With `CCOc1ccc(NC(=O)CN2CCN(CC(=O)Nc3ccc(OC)cc3)CC2)cc1` the figure was 2.08% (inactive); with `COC(=O)C(C)Oc1ccc2c(c1)O/C(=C\c1cccc(Br)c1)C2=O` (stereo not given), -5.02% (inactive). For the compound `Cn1nccc1C(=O)N1CCCC(C(=O)c2ccc(Oc3ccccc3)cc2)C1` (stereo not given), the inhibition is -11.3% (inactive). With `CN(C)S(=O)(=O)c1ccc(C(=O)NCCN=C2NS(=O)(=O)c3ccccc32)cc1` the figure was -2.36% (inactive); with `CCc1ccccc1N(CC(=O)NCCSCc1ccco1)S(C)(=O)=O`, -3.47% (inactive).

Turning to `Cc1ccccc1CSCCNC(=O)c1ccc(N(C)S(=O)(=O)c2ccccc2)cc1`, the inhibition is 1.47% (inactive).

For `O=C(NC1CCCCC1)C1c2ccccc2C(=O)N1Cc1ccco1` (stereo not given), the inhibition is -11.8% (inactive). For `O=C(c1ccc(S(=O)(=O)N2CCCC2)cc1)N1CCN(c2ccccc2F)CC1`, the inhibition is -4.62% (inactive). Regarding `O=C(Nc1ccncc1)c1ccc(Cl)c([N+](=O)[O-])c1`, the inhibition is 1.68% (inactive). With `Cc1ccc(NC(=O)CN2CCC3(O)CCCCC3C2c2ccc3c(c2)OCO3)c(C)c1` (stereo not given) the figure was 21.5% (active); with `CCOc1ccc(NC(=O)CC2NCCNC2=O)cc1` (stereo not given), -18.5% (inactive). With `C[C@H](NC(=O)C1CC(=O)N(c2ccc3c(c2)OCO3)C1)C(=O)NCc1ccco1` (stereo not given in full) the figure was 1.22% (inactive). With `N=c1c2c(-c3ccccc3)c(-c3ccccc3)oc2ncn1Cc1ccco1` the figure was -7.33% (inactive). On to `COc1cc(NS(=O)(=O)c2ccc(NC(C)=O)cc2)cc(OC)c1`, for which the inhibition is -5.8% (inactive). For `COc1ccccc1C(=O)COC(=O)CNS(=O)(=O)c1ccc(NC(C)=O)cc1`, the inhibition is 11.2% (inactive). `CC(=O)c1cccc(NC(=O)c2ccncc2)c1`: the inhibition was -7.93% (inactive). In the case of `COc1ccc(C(=O)NC(=S)N2CCCCC2c2cccnc2)cc1OC` (stereo not given), the inhibition is -2.66% (inactive). With `CCC(Cc1ccccc1)NC(=O)C1CCCCC1` (stereo not given) the figure was -7.32% (inactive); with `NC(=O)COc1ccccc1C(=O)NC12CC3CC(CC(C3)C1)C2`, -4.36% (inactive).

With `Cc1cccc(Oc2c([N+](=O)[O-])c(=O)n(C)c3ccccc23)c1`, the inhibition is -3.17% (inactive). `O=C(NCc1ccc2c(c1)OCO2)c1cc(F)c(F)cc1Cl`: the inhibition was -4.33% (inactive).

Consider `CCOC(CNC(=O)C1CCN(S(=O)(=O)c2ccc3nc4c(c(C(=O)O)c3c2)CC(C)CC4)CC1)OCC` (stereo not given), for which the inhibition is -21.9% (inactive).

On to `COc1ccc(CCNC(=O)C(=O)NCC2OCCN2S(=O)(=O)c2cccs2)cc1OC` (stereo not given), for which the inhibition is -18.7% (inactive). Turning to `O=C(CN1CCC(NC(=O)Nc2ccccc2)CC1)Nc1cccc([N+](=O)[O-])c1`, the inhibition was -1.48% (inactive). For the compound `Cc1cccc(NC(=O)c2nc(S(=O)(=O)Cc3ccccc3)ncc2Cl)c1`, the inhibition is 9.7% (inactive).

Take `COc1ccccc1/C=N\Nc1cc(C)nc(-n2nc(C)cc2C)n1`: the inhibition is -14.4% (inactive).

As for `CCOCCCn1c(SCC(=O)Nc2cc(OC)ccc2OC)nc2ccccc2c1=O`, the inhibition was -10.2% (inactive).
